# Source: PubChem BioAssay (NCATS)
# Records with an inconclusive call do not appear. Entries that show only a call come without a potency. Activity calls are given as the source filed them. The call rests on the fitted dose curve; in most records, active means well fitted inhibition curve with a large enough effect; inconclusive means small, poorly fitted or top-dose-only effect; inactive means flat fitted curve, though single readings scatter.
# Assays:
# Assay in all cases: qHTS profiling for inhibitors of Plasmodium falciparum proliferation (AID 504749); further: nearly all actives have a fitted effect of over 60% in size
# Conditions in all cases: P. falciparum in erythrocytes, SYBR Green DNA, 72 h; series mostly up to 28.7 µM
# CP211 = tested on: CP211
# How it was run: (§1)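 Fluorescence of SYBR Green-bound parasite DNA, read at 485/535 nm, served as the growth measure. Infected erythrocytes were cultured with compound 72 h; artemisinin (0.29 uM) and DMSO wells defined the normalization range.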
# CP215 = tested on: CP215
# How it was run: as §1
# CP217 = tested on: CP217
# How it was run: as §1
# CP237 = tested on: CP237
# How it was run: as §1
# CP238 = tested on: CP238
# How it was run: as §1
# CP247 = tested on: CP247
# How it was run: as §1
# CP250 = tested on: CP250
# How it was run: as §1
# CP252 = tested on: CP252
# How it was run: as §1
# CP256 = tested on: CP256
# How it was run: as §1
# CP260 = tested on: CP260
# How it was run: as §1
# CP262 = tested on: CP262
# How it was run: as §1
# CP265 = tested on: CP265
# How it was run: as §1
# CP266 = tested on: CP266
# How it was run: as §1
# CP268 = tested on: CP268
# How it was run: as §1
# CP269 = tested on: CP269
# How it was run: as §1
# CP286 = tested on: CP286
# How it was run: as §1
# CP291 = tested on: CP291
# How it was run: as §1
# CP297 = tested on: CP297
# How it was run: as §1
# CP305 = tested on: CP305
# How it was run: as §1
# CP315 = tested on: CP315
# How it was run: as §1
# Potency means the concentration at half of the fitted maximal effect.
SMILES,outcome (CP211),Potency (CP215),outcome (CP217),Potency (CP237),Potency (CP238),Potency (CP247),Potency (CP250),outcome (CP252),outcome (CP256),Potency (CP260),outcome (CP262),Potency (CP265),outcome (CP266),Potency (CP268),outcome (CP269),Potency (CP286),outcome (CP291),outcome (CP297),Potency (CP305),outcome (CP315)
Cc1c(Cn2ccnc2)c2ccccc2n1CCC(=O)O,inactive,inactive,inactive,inactive,inactive,inactive,inactive,inactive,inactive,inactive,inactive,inactive,inactive,inactive,inactive,inactive,inactive,inactive,inactive,inactive
CCc1nnc(NS(=O)(=O)c2ccc(N)cc2)s1,inactive,inactive,inactive,inactive,inactive,inactive,inactive,inactive,inactive,inactive,inactive,inactive,inactive,inactive,inactive,inactive,inactive,inactive,inactive,inactive
CC(O)CCCCn1c(=O)c2c(ncn2C)n(C)c1=O (stereo not given),inactive,inactive,inactive,inactive,inactive,inactive,inactive,inactive,inactive,inactive,inactive,inactive,inactive,inactive,inactive,inactive,inactive,inactive,inactive,inactive
O=c1[nH]c2cc(C(F)(F)F)c(N3CCOCC3)cc2n(CP(=O)(O)O)c1=O,inactive,inactive,inactive,inactive,inactive,inactive,inactive,inactive,inactive,inactive,inactive,inactive,inactive,inactive,inactive,inactive,inactive,inactive,inactive,inactive
Cc1cccc(Nc2ccccc2C(=O)O)c1C,inactive,inactive,inactive,inactive,inactive,inactive,inactive,inactive,inactive,inactive,inactive,inactive,inactive,inactive,inactive,inactive,inactive,inactive,inactive,inactive
NNC(=O)CP(=O)(c1ccccc1)c1ccccc1,inactive,inactive,inactive,inactive,inactive,inactive,inactive,inactive,inactive,inactive,inactive,inactive,inactive,inactive,inactive,inactive,inactive,inactive,inactive,inactive
CC(=O)Oc1cccc(O)c1,inactive,inactive,inactive,inactive,inactive,inactive,inactive,inactive,inactive,inactive,inactive,inactive,inactive,inactive,inactive,inactive,inactive,inactive,inactive,inactive
O=C(O)CNC(=O)c1ccccc1I,inactive,inactive,inactive,inactive,inactive,inactive,inactive,inactive,inactive,inactive,inactive,inactive,inactive,inactive,inactive,inactive,inactive,inactive,inactive,inactive
O=C(O)c1ccc[n+]([O-])c1,inactive,inactive,inactive,inactive,inactive,inactive,inactive,inactive,inactive,inactive,inactive,inactive,inactive,inactive,inactive,inactive,inactive,inactive,inactive,inactive
CCOC(=O)c1cccnc1,inactive,inactive,inactive,inactive,inactive,inactive,inactive,inactive,inactive,inactive,inactive,inactive,inactive,inactive,inactive,inactive,inactive,inactive,inactive,inactive
CCCCCCCCCCCCCCCCC(C(=O)O)C(O)(CC(=O)O)C(=O)O (stereo not given),inactive,inactive,inactive,inactive,inactive,11.2 µM (active),inactive,inactive,inactive,inactive,inactive,inactive,inactive,inactive,inactive,inactive,inactive,inactive,inactive,inactive
CC(C)=CCC/C(C)=C/CO,inactive,inactive,inactive,inactive,inactive,inactive,inactive,inactive,inactive,inactive,inactive,inactive,inactive,inactive,inactive,inactive,inactive,inactive,inactive,inactive
C[C@@H](N)C(=O)O,inactive,1.69 µM (active),inactive,inactive,inactive,inactive,inactive,inactive,inactive,inactive,inactive,inactive,inactive,inactive,inactive,inactive,inactive,inactive,inactive,inactive
